Where “and” joins values, the source holds several entries; their conditions need not be identical. Equal values may be shown once. Values without a mark were called inactive. Inconclusive results are not listed. Calls of active or inactive are those of the source. Unless noted, calls come from the whole dose curve.
% is set by controls: 0 for no effect and ±100 for the full control effect.

One assay can be described thus: qHTS assay to identify small molecule antagonists of the estrogen related receptor (ERR) signaling pathway from Tox21 library (AID 1224848; active = well fitted inhibition curve with a large enough effect in the repeat runs; note: nearly all actives have a fitted effect of over 50% in size; note: potency is the fitted concentration of half-maximal effect). The conditions noted are these: ERR reporter cell line, luciferase antagonist mode, 18 h; series mostly up to 92.4 µM; activity, negative = inhibition: at the top concentration. The essentials: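 ERR cell line, 2,000 cells/well. 6 h settle, then compound (DMSO) added; 18 h at 37 C; ONE-Glo luminescence after 30 min RT.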
On the technique in general: Quantitative high-throughput screening tests each substance at several concentrations.
Turning to `COP(=S)(OC)Oc1nc(Cl)c(Cl)cc1Cl`, the “activity, negative = inhibition” value is -15.5%.
Consider `c1ccc(Nc2ccc(Nc3ccccc3)cc2)cc1`, for which the “activity, negative = inhibition” value was -20.2%.
For the compound `N#CC(C#N)=NNc1cccc(Cl)c1`, the Potency is 0.77 µM (active).
As for `CCN(CC)CCN1C(=O)CN=C(c2ccccc2F)c2cc(Cl)ccc21`, the “activity, negative = inhibition” value is -16.3% [at 42.5 µM].
For the compound `Nc1ccccc1-c1ccccc1`, the Potency is 27.1 µM (active).
`Brc1cccc(-c2ccccc2)c1`: the “activity, negative = inhibition” value was -1.41%.
As for `Cc1ccn2nc(S(=O)(=O)Nc3c(F)cccc3F)nc2n1`, the “activity, negative = inhibition” value was 0.302%.
Same read-out and setting: the value for `COC(=O)C(C)N(C(=O)c1ccco1)c1c(C)cccc1C` (configuration not stated) was -24.3%.

The next assay in a line: qHTS assay to identify small molecule agonists of the estrogen related receptor (ERR) signaling pathway from Tox21 library (AID 1224849). Note: nearly all actives have a fitted effect of over 15% in size. The conditions noted are these: ERR reporter cell line, ONE-Glo luciferase, 18 h; at 92.4 µM (top of the series) unless noted. In outline: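 Reporter cells (ERR, NTP source) treated with Tox21 10K compounds 18 h, 37 C. Readout: ONE-Glo luminescence, 30 min RT.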
Regarding `COP(=S)(OC)Oc1nc(Cl)c(Cl)cc1Cl`, the activity change, positive = activation is -11.3%.
Regarding `c1ccc(Nc2ccc(Nc3ccccc3)cc2)cc1`, the activity change, positive = activation was -22.9%.
As to `O=Cc1ccccc1`, the activity change, positive = activation is 7.55%.
The same measure, in the same setting: the value for `N#CC(C#N)=NNc1cccc(Cl)c1` was -57.7%; that for `Nc1cc(Cl)ccc1Cl` was -0.0267%.
Turning to `BrCC(Br)(Br)Br`, the activity change, positive = activation was 15.6%.
On the same count and under the same terms, then `CCC(OC(C)=O)C(CC(C)NC)(c1ccccc1)c1ccccc1` (configuration not stated), with -58.4%; and `O=C1C2(Cl)C3(Cl)C4(Cl)C(Cl)(Cl)C5(Cl)C3(Cl)C1(Cl)C5(Cl)C24Cl` (configuration not stated), with -74.4% and -66.3%.
Consider `O=C1C(Cl)=C(Cl)C(=O)C(Cl)=C1Cl`, for which the activity change, positive = activation was -23.7% and -49%.
For the compound `Fc1ccc(C(OCCN2CCN(CCCc3ccccc3)CC2)c2ccc(F)cc2)cc1`, the activity change, positive = activation was -58.9% [at 42.5 µM].
On to `CCN(CC)CCN1C(=O)CN=C(c2ccccc2F)c2cc(Cl)ccc21`, for which the activity change, positive = activation was -10.4% [at 42.5 µM].
As to `Nc1ccccc1-c1ccccc1`, the activity change, positive = activation was -40.4%.
Take `Oc1cccc(Cl)c1Cl`: the activity change, positive = activation is -30.2%.
The same measure, in the same setting: the value for `Brc1cccc(-c2ccccc2)c1` was -0.973%; that for `CCCCCON=O` was -5.1%; that for `Cc1ccn2nc(S(=O)(=O)Nc3c(F)cccc3F)nc2n1` was 1.87%.
The same measure, in the same setting: then `COC(=O)C(C)N(C(=O)c1ccco1)c1c(C)cccc1C` (configuration not stated), with -15.8%; and `CN1CCc2cc(Cl)c(O)cc2[C@H]2c3ccccc3CC[C@@H]21`, with 0.522% [at 42.5 µM]; and `O=c1c2ccccc2c(=O)c2c1cc(Cl)c1[nH]c3c([nH]c12)c(Cl)cc1c(=O)c2ccccc2c(=O)c13`, with -7.42%.

The record behind these values is PubChem BioAssay (Tox21).
